Results from PubChem BioAssay AID977607 (Broad Institute, 2014).
The campaign covered roughly 1,500 compounds. About 460 (31%) were called active. About 1% were inconclusive and are not listed.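 How the source made its calls: active means curve reaches 40% activation over neutral controls at an AC40 no higher than the top valid tested concentration; inconclusive means no clear call, values can overlap the other calls; inactive means signal moving opposite to the expected increase, and the rest.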 Only a sample is shown. Potency and affinity values are given separately.

Assay: GLuc-reported insulin release enhancers, glucose-stimulated beta cells – cell-based, INS-1E, Gaussia luciferase, luminescence, cherry-pick, set 2, dose response (AID 977607);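 further: 0% = median of the plate neutral control wells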
Conditions: INS-1E GLuc insulin secretion reporter, 2-3 h, hits give high values; at 35 µM, 100% = signal doubled over neutral wells unless noted

Max activation, inactive:
O=S(=O)(NCc1ccccc1)c1ccc(S(=O)(=O)N2CCCCC2)cc1 -11.7% [at 3.8 µM, 100% = signal doubled over neutral wells]
NS(=O)(=O)c1ccc(CNC(=O)c2cc(S(=O)(=O)N3CCOCC3)ccc2N2CCCC2)cc1 -17.8% [at 0.0016 µM, 100% = signal doubled over neutral wells]
CNS(=O)(=O)c1ccc2c3c(cccc13)C(=O)N2 19.7%
CC(=O)Nc1cccc(-n2c(=O)n(Cc3ccccc3)c(=O)c3[nH]cnc32)c1 18.8% [at 1.2 µM, 100% = signal doubled over neutral wells]
N#CCCCc1cc2ccccc2cn1 -14.5% [at 0.046 µM, 100% = signal doubled over neutral wells]
COc1cc(/C=N/NC(=O)CNC(=O)c2cccs2)ccc1O -23.7% [at 0.015 µM, 100% = signal doubled over neutral wells]
COc1cc(/C=N/Nc2cc(C)nc(NS(=O)(=O)c3ccc(C)cc3)n2)ccc1O 36.9% [at 3.8 µM, 100% = signal doubled over neutral wells]
COc1ccc(/C=N/NC(=O)Cn2cnc3ccccc3c2=O)cc1OC 23.7% [at 11 µM, 100% = signal doubled over neutral wells]
CCNc1nc(CC)nc2c1oc1ccccc12 -18.9% [at 0.015 µM, 100% = signal doubled over neutral wells]
Cc1cccc(-n2c(C)c(C)c3c(N)ncnc32)c1 29.8%
N#CCc1nn2c(-c3ccccc3)ccnc2c1C#N -20% [at 0.015 µM, 100% = signal doubled over neutral wells]
COc1ccc(/C=C/c2nc(C#N)c(NCCN(C)C)o2)cc1OC -15.9% [at 0.42 µM, 100% = signal doubled over neutral wells]
CCOCC(=O)Nc1c(C(=O)OCC)oc2ccccc12 28.8% [at 3.8 µM, 100% = signal doubled over neutral wells]
Nc1[nH]c(C(=O)c2ccccc2)c(-c2ccncc2)c1C(=O)NCc1cccc2ccccc12 -29.2%
C[C@@H]1CN([C@H](C)CO)C(=O)c2cc(C3=CCCCC3)cnc2O[C@H]1CN(C)C(=O)CN1CCOCC1 -24.7% [at 0.005 µM, 100% = signal doubled over neutral wells]
O=C(c1cccs1)N(Cc1cccc(F)c1)C1CCS(=O)(=O)C1 (centres undefined) 26.2% [at 0.005 µM, 100% = signal doubled over neutral wells]
O=C(c1cccs1)N(Cc1ccc(Cl)cc1)C1CCS(=O)(=O)C1 (centres undefined) 21.3%
CCOC(=O)C1=NN(C(=O)Nc2cccc(C(F)(F)F)c2)C2C(=O)N(c3cccc(C(F)(F)F)c3)C(=O)C12 (centres undefined) 17.3% [at 3.8 µM, 100% = signal doubled over neutral wells]
N#Cc1ccc(-c2ccc3c(c2)[C@@H]2[C@@H](CCN2C(=O)C2CCCC2)[C@@H](CO)N3)cc1 -29.6%
O=C(CCn1nc(-c2ccc(Cl)cc2)ccc1=O)NCCCN1CCCCCC1 -17.5% [at 0.005 µM, 100% = signal doubled over neutral wells]
CC(C)(C)C1=Nn2c(nnc2C2CCCCC2)SC1 27% [at 11 µM, 100% = signal doubled over neutral wells]
C=CCNc1cc(C)oc(=O)c1C(=O)CCC -21.1% [at 0.015 µM, 100% = signal doubled over neutral wells]
CCN1CCN(CCCNC(=O)c2ccc3c(c2)N(Cc2ccccc2)CCS3)CC1 -25.6% [at 11 µM, 100% = signal doubled over neutral wells]
CCOC(=O)c1sc2nc(C)[nH]c(=O)c2c1C 8.29% [at 0.135 µM, 100% = signal doubled over neutral wells]
CCCCc1nc(N)c(C#N)c(-c2ccco2)c1CCC 35.2%
COc1ccc(CCNC(=O)CCCc2nnc3n(C)c(=O)c4sccc4n23)cc1OC -17.7% [at 0.0016 µM, 100% = signal doubled over neutral wells]
COc1ccc(CCNC(=O)CCC(=O)c2cccs2)cc1OC 35.6% [at 1.2 µM, 100% = signal doubled over neutral wells]
COc1ccc(-n2c3c(c(=O)[nH]c2=O)C(NS(=O)(=O)c2ccc(Cl)cc2)(C(F)(F)F)C(=O)N3)cc1 (centres undefined) -27.1% [at 0.015 µM, 100% = signal doubled over neutral wells]
N#Cc1cnn2c(C(F)(F)F)cc(-c3ccccc3)nc12 -14.3% [at 0.0016 µM, 100% = signal doubled over neutral wells]
Cc1cc(C)c(CSc2nnnn2-c2ccc(C(=O)O)cc2)c(C)c1 -11.8% [at 1.2 µM, 100% = signal doubled over neutral wells]
O=C(c1cccnc1)N(Cc1ccccc1)c1ccccc1 25.1%
CCCNC(=O)C1(C)CCCN(Cc2cccn2C)C1 (centres undefined) -16.6% [at 3.8 µM, 100% = signal doubled over neutral wells]
CC(=O)Nc1ccc(Cl)c(-c2nc3ncccc3o2)c1 24% [at 0.005 µM, 100% = signal doubled over neutral wells]
CC(C)CCN(CC(=O)NCc1ccc(F)cc1)S(=O)(=O)c1ccccc1F -38.5% [at 11 µM, 100% = signal doubled over neutral wells]
